Data on 20 compounds can be found in PubChem BioAssay (NCATS).

Test [1] can be described thus: Quantitative highthroughput screen to assess conditional lethalithy of NOMO1 cells grown in RPMI1640 with dialyzed fetal bovine serum (RPMI+ds) (AID 1963877).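 For viability: series mostly up to about 46 µM; 100% = DMSO control wells and 0% = empty wells.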 Note: nearly all actives have a fitted effect of over 30% in size. An outline of the steps: (§1)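 Each medium arm—HPLM with 10% dialyzed FBS, or RPMI1640 with 5 mM glucose and 10% untreated or dialyzed FBS—was screened against an 11-point, 3-fold compound titration for 48 h at 37 °C, with CellTiter-Glo luminescence as endpoint.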

Test [2] in a line: Quantitative highthroughput screen to assess conditional lethalithy of P12 Ichikawa cells grown in Human Plasma-Like Medium with dialyzed fetal bovine serum (HPLM+ds) (AID 1963879). For viability: series mostly up to about 46 µM. Note: nearly all actives have a fitted effect of over 35% in size. The settings on record: Potency: viability. In outline:
as §1

The nature of test [3]: Quantitative highthroughput screen to assess conditional lethalithy of P12 Ichikawa cells grown in RPMI1640 with untreated serum (RPMI+s) (AID 1963881).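 For viability: series mostly up to about 46 µM; 100% = DMSO wells and 0% = empty wells without cells.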 Note: nearly all actives have a fitted effect of over 35% in size. Particulars: Potency: viability. An outline of the steps: as §1
Test [4] in a line: Quantitative highthroughput screen to assess conditional lethalithy of SEM cells grown in Human Plasma-Like Medium with dialyzed fetal bovine serum (HPLM+ds) (AID 1963882). For viability: series mostly up to about 46 µM. Note: nearly all actives have a fitted effect of over 35% in size. An outline of the steps:
as §1

A short description of test [5]: Quantitative highthroughput screen to assess conditional lethalithy of SEM cells grown in RPMI1640 with dialyzed fetal bovine serum (RPMI+ds) (AID 1963884).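 For viability: series mostly up to about 46 µM; 100% = DMSO control wells and 0% = empty wells without cells.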 Note: nearly all actives have a fitted effect of over 35% in size. An outline of the steps:
as §1

The nature of test [6]: Cellular viability qHTS for adrenocortical cancer (ACC) cell line NCI-H295R (AID 1963990). Note: nearly all actives have a fitted effect of over 60% in size. An outline of the steps: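 Readout: CellTiter-Glo luminescence, 20 min RT. Exposure: 48 h, 37C/5% CO2. Cells: NCI-H295R, ITS-DMEM serum-free. Range: up to 46 uM. Analysis: 4PL fit, IC50 plus efficacy.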
(In qHTS, concentration-response curves come from the screen itself.)

Test [7] is described as follows: Quantitative highthroughput screen to assess conditional lethalithy of NOMO1 cells grown in Human Plasma-Like Medium with dialyzed fetal bovine serum (HPLM+ds) (AID 1963878).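 For viability: 100% = DMSO wells and 0% = empty wells on each plate.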 Note: nearly all actives have a fitted effect of over 35% in size. An outline of the steps:
as §1

Test [8] can be described thus: Quantitative highthroughput screen to assess conditional lethalithy of SEM cells grown in RPMI1640 with unreated serum (RPMI+s) (AID 1963883).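 For viability: 100% = DMSO wells and 0% = empty wells without cells.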 Note: nearly all actives have a fitted effect of over 35% in size. An outline of the steps:
as §1

Test [9] can be described thus: Quantitative highthroughput screen to assess conditional lethalithy of P12 Ichikawa cells grown in RPMI1640 with dialyzed fetal bovine serum (RPMI+ds) (AID 1963880).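 For viability: 100% = DMSO wells and 0% = empty wells on each plate.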 Note: nearly all actives have a fitted effect of over 35% in size. The settings on record: Potency: P12-Ichikawa viability. In outline:
as §1

The nature of test [10]: Cellular viability qHTS for adrenocortical cancer (ACC) cell line SW-13 (AID 1963989).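 For activity (max response): cells grown in serum-free medium with ITS supplement; % is set by controls: 0 for no effect and ±100 for the full control effect.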 Note: nearly all actives have a fitted effect of over 65% in size. The settings on record: SW-13 ACC cells viability, CellTiter-Glo, 48 h; activity (max response): active compounds read low. An outline of the steps:
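Compound titrations (up to 46 uM final, in DMSO) were applied to SW-13 cells for 48 h at 37C/5% CO2. Reading used CellTiter-Glo after 20 min at room temperature; fitted curves yielded IC50 and efficacy.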

Records with an inconclusive call do not appear. Unmarked numbers belong to inactive results. Active and inactive are the calls of the source. Calls come from the whole dose curve; as a rule, active = well fitted curve in the direction sought with a large enough effect; inconclusive = small, poorly fitted or top-dose-only effect, or another doubt; inactive = no such curve, though single readings can be large; an effect the other way counts as inactive or inconclusive.
Potency is the fitted concentration of half-maximal effect.

Turning to `COC1CCC(C(=O)c2ccc3nc4c(cc3c2)CCCO4)CC1` (configuration not stated), the Potency in test [1] was 18.7 µM (active); in [5], 3.32 µM (active). For the same compound, the Potency result in [2], in test [3], in test [4] and in test [6] was “inactive” each time.

With `N#CC(=C1Nc2ccccc2S1)c1ccnc(OCc2ccc(CN3CCOCC3)cc2)n1`, the Potency in test [1] was 8.33 µM (active); in [7], 6.62 µM (active). For the same compound, the Potency entry in [4], in test [8] and in test [5] was “inactive” throughout.

Consider `CC(=O)N1CCN(c2ccc(OCc3nn(C)c(C)c3-c3cccc4c(CCCOc5cc(C)c(Cl)c(C)c5)c(C(=O)O)n(Cc5cccnc5)c34)cc2)CC1`, for which, in [1], the Potency entry is “inactive”. The Potency in [8] was 18.7 µM (active); in test [5], 20.9 µM (active).

`CN(C)CCOc1cc(-c2cn[nH]c2)ccc1NC(=O)C1COc2ccccc2O1` (configuration not stated): the Potency in test [1] was 6.62 µM (active); in test [6], 17.8 µM (active). The Potency entry in test [2] and in test [9] was “inactive” each time.

Turning to `C=CC[C@@H]1C=C(C)C[C@H](C)C[C@H](OC)[C@H]2O[C@@](O)(C(=O)C(=O)N3CCCC[C@H]3C(=O)O[C@H](C(C)=C[C@@H]3CC[C@H](O)[C@H](OC)C3)[C@@H](C)[C@@H](O)CC1=O)[C@@H](C)C[C@@H]2OC`, the Potency in test [7] was 4.18 µM (active); in [9], 6.62 µM (active); in [3] it was 6.62 µM (active); in test [4] it was 3.32 µM (active); in test [8] it was 1.48 µM (active).

On to `NNCCc1ccccc1`, for which the Potency entry in test [1], in test [2], in [9], in test [3] and in [6] was “inactive” throughout.

In the case of `COc1ccc(-c2c(-c3ccc(O)cc3O)n[nH]c2C)cc1`, the Potency entry in test [1], in test [9] and in test [6] was “inactive” throughout. Further, in test [8], the Potency is 19.1 µM (active). Also, in test [10], the activity (max response) is -14.3%.

On to `CCC1=C[C@@H]2CN(C1)Cc1c([nH]c3ccccc13)[C@@](C(=O)OC)(c1cc3c(cc1OC)N(C)[C@@H]1[C@@](O)(C(=O)OC)[C@H](OC(C)=O)[C@]4(CC)C=CCN5CC[C@]31[C@@H]54)C2`, for which the Potency in [1] is 0.0743 µM (active); in test [2], 0.0372 µM (active); in test [3] it was 0.0209 µM (active); in test [4] it was 0.059 µM (active); in test [8], 0.0209 µM (active).

For the compound `O=c1cc(-c2ccc(O)cc2)oc2cc(O)cc(O)c12`, the Potency in test [1] is 18.7 µM (active). The Potency result in [2], in test [9], in test [4], in test [8] and in [6] was “inactive” each time. Moreover, the activity (max response) in test [10] is -18.3%.

`O=C(C=Cc1c(C(=O)O)[nH]c2cc(Cl)cc(Cl)c12)Nc1ccccc1`: the Potency result in test [1], in test [2] and in [9] was “inactive” each time.

As to `Cc1cccc(C)c1OCC(=O)N[C@@H](Cc1ccccc1)[C@@H](O)C[C@H](Cc1ccccc1)NC(=O)[C@H](C(C)C)N1CCCNC1=O`, the Potency result in [1] was “inactive”. Further, in test [6], the Potency was 16.4 µM (active).

`COC1=C2C[C@@H](C)C[C@H](OC)[C@@H](O)[C@@H](C)C=C(C)[C@H](OC(N)=O)[C@@H](OC)C=CC=C(C)C(=O)NC(=CC1=O)C2=O`: the Potency in test [1] is 20.9 µM (active); in test [7], 18.7 µM (active); in [4] it was 8.33 µM (active); in [8] it was 8.33 µM (active).

For `CC(C)N(C[C@H]1O[C@@H](n2cnc3c(N)ncnc32)[C@H](O)[C@@H]1O)C1CC(CCc2nc3ccc(C(C)(C)C)cc3[nH]2)C1` (some centres not stated), the Potency in test [7] is 5.88 µM (active); in [2], 1.05 µM (active); in test [9] it was 3.71 µM (active); in test [5], 11.7 µM (active). The Potency result in test [6] was “inactive”.

On to `CC1(C)OC2=C(C(=O)c3ccccc3C2=O)[C@H](NCc2ccccc2)[C@H]1O`, for which the Potency in [1] is 9.35 µM (active); in test [2], 14.8 µM (active); in test [9], 16.6 µM (active); in test [3], 8.33 µM (active); in test [4] it was 11.8 µM (active); in test [5], 16.6 µM (active).

On to `CC(=O)Nc1sc2c(c1-c1nc3ccccc3s1)CNC2`, for which the Potency result in test [7] and in [2] was “inactive” throughout. The Potency in test [3] was 16.6 µM (active); in test [4], 18.7 µM (active); in test [5] it was 18.7 µM (active).

For the compound `COc1cc(O)c2c(c1)C1OC1C[C@H](O)[C@H](O)C(=O)C=CC[C@H](C)OC2=O` (some centres not stated), the Potency in test [7] was 10.5 µM (active); in test [2], 18.7 µM (active); in test [9], 18.7 µM (active); in test [3], 18.7 µM (active); in [4] it was 4.69 µM (active); in [8] it was 7.43 µM (active). Also, the Potency in test [5] was 4.18 µM (active); in [10] it was 15.8 µM (active); in test [6], 15.8 µM (active).

As to `O=C(C=Cc1ccc(O)cc1)c1ccc(O)cc1O`, in test [1], the Potency entry is “inactive”. In addition, the Potency in test [8] and in test [5] was 18.7 µM (active) each time.

As to `CC(C)(C)c1cc(C(=O)O)c(NC(=O)Nc2ccc3[nH]ncc3c2)s1`, the Potency result in test [7], in [2], in test [9], in [3], in test [4] and in test [8] was “inactive” in each case. For the same compound, the Potency result in [5] and in test [6] was “inactive” throughout. The activity (max response) in [10] was -7.47%.

Take `CC(C)N1[N]C(=C2C=c3cc(O)ccc3=N2)c2c(N)ncnc21`: the Potency in test [1] is 7.43 µM (active); in test [7] it was 0.935 µM (active); in [4], 1.48 µM (active); in test [8], 2.96 µM (active); in test [5], 2.64 µM (active).

As for `C[C@@H]1O[C@@H](O[C@H]2CC[C@@]3(C)[C@H](CC[C@@H]4[C@H]3C[C@@H](O)[C@]3(C)[C@@H](C5=CC(=O)OC5)CC[C@]43O)C2)C[C@H](O)[C@@H]1O[C@H]1C[C@H](O)[C@H](O[C@H]2C[C@H](O)[C@@H](O)[C@@H](C)O2)[C@H](C)O1` (stereo in doubt), the Potency in test [1] was 0.382 µM (active); in test [2], 0.0855 µM (active); in test [9], 0.191 µM (active); in [3], 0.27 µM (active); in test [4], 0.0959 µM (active); in test [8], 0.382 µM (active).
